Measurements as given in PubChem BioAssay AID1578 (Sanford-Burnham Center for Chemical Genomics, 2009).
Among all 290,000 compounds or so, about 3,000 (1%) were called active. No stated cut-off is given here; in the data, active means inhibition mostly above about 36% (no sharp cut-off); inactive means mostly below about 34%. The sample as a whole holds a higher share of actives than the screen did.

Assay: inhibition of NOD1-driven NF-kB reporter – cell-based, luminescence, uHTS, primary screen (AID 1578);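 further: HEK-293T reporter cells stimulated with the NOD1 agonist gamma-tri-DAP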
Conditions: NOD1-driven NF-kB luciferase reporter cells, at 4 µM, active compounds read high
For `COc1ccc2cc(CO)c(Cl)nc2c1`, the inhibition was -28.1% (inactive).
For `CCOC(=O)c1sc(N(Cc2ccccc2)C(=O)COC(=O)c2ccccc2O)nc1C`, the inhibition was -48% (inactive).
In the case of `O=C(CCN1C(=O)c2ccccc2C1=O)N1CCOCC1`, the inhibition is reported as -25.4% (inactive).
In the case of `CC12CCC(=O)N1C(C(=O)Nc1nnc(SCc3ccccc3F)s1)CS2` (centres undefined), the inhibition is reported as -32.1% (inactive).
In the case of `CC(C)(C)CC(=O)Nc1cc(S(=O)(=O)N2CCCCCC2)ccc1Cl`, the inhibition is reported as -3.6% (inactive).
In the case of `CCCC(=O)C1=C(O)C(C(=O)OC)C(C)(C)CC1=Nc1cccc([N+](=O)[O-])c1` (centres undefined), the inhibition is reported as -12.8% (inactive).
For `O/C=c1\ccc2cccc3nc(C(F)(F)F)nc1c23`, the inhibition was 38% (active).
In the case of `Cc1cccc(N=c2oc3cc(O)ccc3cc2C(N)=O)c1`, the inhibition is reported as 44.6% (inactive).
For `Cc1cc(OCCCn2ccnc2)cc(C)c1Cl`, the inhibition was 7.6% (inactive).
In the case of `CCN(CC)NC(=O)Nc1ccccc1`, the inhibition is reported as 1.7% (inactive).
With `COc1cc(N/C(=N/S(=O)(=O)c2ccccc2)c2ccccc2)ncn1` the inhibition was 48.5% (active).
In the case of `COc1ccc(-c2csc3nc(-c4cccnc4)nc(Cl)c23)cc1OC`, the inhibition is reported as 73.4% (active).
In the case of `NNC(=O)c1csc(Cc2c(Cl)sc3ccc(Cl)cc23)n1`, the inhibition is reported as 11.9% (inactive).
With `N/C(=N\OC(=O)c1ccccc1)c1ccccn1` the inhibition was 18.4% (inactive).
For `O=C(NCc1ccc2c(c1)OCO2)c1cc2ccccc2oc1=O`, the inhibition was 11.3% (inactive).
For `CCOc1ccc(NC(=O)c2cccc(NC(=O)c3ccccc3)c2)cc1`, the inhibition was 4.1% (inactive).
In the case of `C/C(=N\NC(=O)C1CC1)c1ccc(C(C)(C)C)cc1`, the inhibition is reported as -39.6% (inactive).
In the case of `COc1ccccc1CNC(=O)COC(=O)CNS(=O)(=O)c1ccc(C)cc1`, the inhibition is reported as -3% (inactive).
With `COc1ccc(CN2C(=O)C(C)N(C(=O)c3c(F)cccc3F)c3ccccc32)cc1` (centres undefined) the inhibition was 6.5% (inactive).
For `Cc1ccc(C(=O)CSc2nnc(-c3ccccc3N)n2C)cc1C`, the inhibition was -30.8% (inactive).
In the case of `CC(C)COc1ccc(/C(O)=C2/C(=O)C(=O)N(CCN(C)C)C2c2ccncc2)cc1` (centres undefined), the inhibition is reported as -0.8% (inactive).
In the case of `CN1CCN(S(=O)(=O)c2ccc(Sc3nnnn3-c3ccccc3)c([N+](=O)[O-])c2)CC1`, the inhibition is reported as 93.5% (active).
In the case of `C=CCNc1nc(Nc2ccc(OC)cc2)nc(OCC)n1`, the inhibition is reported as -7.5% (inactive).
With `CCOC(=O)C(=Cc1cc(=O)c(OC)co1)C(=O)OCC` the inhibition was -12.3% (inactive).
For `COc1ccc(OCC(=O)Nc2ccc3c(c2)nc(CCN2CCCCC2)n3C)cc1`, the inhibition was -22.2% (inactive).
For `CCOc1ncccc1C(=O)N1CCN(C(c2ccccc2)c2ccccc2)CC1`, the inhibition was -13% (inactive).
In the case of `COc1cc2[nH]c(=O)n(CCC(=O)NCc3cccnc3)c(=O)c2cc1OC`, the inhibition is reported as -17.4% (inactive).
With `CN(C)C=NC(=O)c1cc(C(=O)c2ccccc2Cl)c[nH]1` the inhibition was -1.9% (inactive).
With `Oc1[nH]c(N=C2N=c3ccccc3=N2)c2ccccc12` the inhibition was 42.6% (active).
For `CNc1ccccc1C(C)(C)c1cc(-c2cccc(OC)c2)no1`, the inhibition was 53.1% (active).
For `CCC(=O)Nc1cc2nn(-c3ccccc3)nc2cc1Cl`, the inhibition was -22.2% (inactive).
With `Cc1cc(C)c2nc(NC(=O)c3ccc([N+](=O)[O-])o3)sc2c1` the inhibition was 37.8% (inactive).
With `O=C(Nc1ccc(N2CCOCC2)cc1)c1cnccn1` the inhibition was 52.9% (active).
In the case of `O=C1NN(c2ccccc2)C(=O)/C1=C/c1ccc(Sc2cccc3ccccc23)o1`, the inhibition is reported as 74.7% (active).
In the case of `O=C(NCc1ccccc1)C1CCC(CNS(=O)(=O)c2cccs2)CC1` (centres undefined), the inhibition is reported as -1.7% (inactive).
In the case of `Cc1sc2ncn(CC(=O)NCC(=O)N(C)Cc3ccccc3)c(=O)c2c1C`, the inhibition is reported as -12.2% (inactive).
In the case of `Cc1ccc(OCC(=O)Nc2cccc(S(=O)(=O)NC3=NCCCCC3)c2)cc1C`, the inhibition is reported as -93% (inactive).
For `COc1cc(/C=C(\C#N)C(=O)N2CCOCC2)ccc1OCc1ccccc1`, the inhibition was -23.3% (inactive).
For `Cc1ccsc1/C=N/Nc1ccc(C(=O)O)cc1`, the inhibition was -2.3% (inactive).
For `Cc1ccc(S(=O)(=O)c2nc(S(=O)(=O)c3ccccc3)sc2N2CCN(CCO)CC2)cc1`, the inhibition was 18% (inactive).
In the case of `Cc1c(CCC(=O)O)c(=O)oc2c(C)c3occ(-c4ccc(Br)cc4)c3cc12`, the inhibition is reported as 27.8% (inactive).
In the case of `COC(=O)c1ccc2nc(C)c(C)nc2c1`, the inhibition is reported as -2.5% (inactive).
In the case of `COC(=O)CSc1nnc(CNC(=O)c2cccs2)n1-c1cccc(C)c1`, the inhibition is reported as -22.2% (inactive).
For `O=C(O)/C=C/c1ccc([N+](=O)[O-])o1`, the inhibition was -17.7% (inactive).
For `Cc1ccc(C)c(OC(=O)c2cccnc2)c1`, the inhibition was -20.5% (inactive).
For `COc1ccc(NC(=O)CSc2nnc(CN3CCOCC3)n2C)cc1Cl`, the inhibition was -15% (inactive).
With `CC1C(=O)N(Cc2ccc(F)cc2)c2ccccc2N1C(=O)c1c(F)cccc1F` (centres undefined) the inhibition was 43.5% (active).
With `Cc1cc(C)c(C)c(S(=O)(=O)NCC(=O)NCC2CCCCC2)c1C` the inhibition was -8.5% (inactive).
For `COc1ccc(-c2cn(-c3ccc(Br)cc3)c3[n+]2CCS3)cc1`, the inhibition was -4.3% (inactive).
In the case of `COc1ccc(NC(C)=O)cc1S(=O)(=O)NC(Cc1ccccc1)C(=O)O` (centres undefined), the inhibition is reported as -2.4% (inactive).
In the case of `COc1ccc(NC(=S)N2c3ccccc3CC2C)cc1OC` (centres undefined), the inhibition is reported as 30.4% (active).
In the case of `Cc1ccsc1/C=N/n1cnnc1`, the inhibition is reported as -5.7% (inactive).
With `CC(C1CC1)N(Cc1ccccc1)C(=S)Nc1ccccc1Cl` (centres undefined) the inhibition was -9.7% (inactive).
For `CC(C)c1cccc(C(C)C)c1NC(=O)CN1CCCC1`, the inhibition was -21.2% (inactive).
In the case of `Cn1c(CO)cnc1SCc1ccc(Cl)cc1`, the inhibition is reported as -5.4% (inactive).
For `Cc1ccccc1C(=O)Nc1cc(-c2cc(C(C)(C)C)oc2C)nn1C`, the inhibition was -3.8% (inactive).
With `O=C(Oc1ccccc1C(=O)Nc1ccccc1)c1ccc(Br)c([N+](=O)[O-])c1` the inhibition was -30.7% (inactive).
In the case of `CCOC(=O)C1CCN(CC(O)COCc2ccc(Cl)cc2)CC1` (centres undefined), the inhibition is reported as -12.3% (inactive).
With `O=C(CSc1nnc(Cn2nnc3ccccc32)o1)N(Cc1ccc(Cl)cc1)c1ccccc1` the inhibition was 48.7% (active).
